# Source: PubChem BioAssay AID1645870 (National Center for Advancing Translational Sciences (NCATS), 2021)
# Values joined by “and” are separate entries in the source; they are usually repeats but may differ in a detail not shown here. Equal values may be shown once. Among all 59,000 compounds or so, about 1,500 (2.5%) were called active. Entries that show only a call come without a potency. Inconclusive results (about 10%) are left out. Calls follow the shape of the dose curve; as a rule, active = well fitted inhibition curve with a large enough effect; inconclusive = small, poorly fitted or top-dose-only effect; inactive = flat fitted curve, though single readings scatter. Only a selection was taken, and actives are over-represented in it overall. More than one record can exist for a structure, and the calls need not agree.
# Target: N-terminal Xaa-Pro-Lys N-methyltransferase 1 (Homo sapiens) (UniProt Q9BV86)
# Assay: Primary qHTS for Inhibitors of N-terminal methyltransferase 1 (NTMT1): MTaseGlo Assay; also: nearly all actives have a fitted effect of over 65% in size
# Settings: NTMT1 MTase-Glo SAH luminescence, purified enzyme; series mostly up to 114 µM
# Text: Assay Submitter (PI): Rong Huang Ph.D.
# Purdue University, West Lafayette, IN 47907
# The N-terminal methytransferase 1 is the first methyltransferase that methylates protein alpha-N-amines and plays an important role in regulating cell mitosis, chromatin interactions and DNA repair. It is observed to be over-expressed in various cancer patient tissues like malignant melanoma and colorectal cancer tissues. Knockdown of NTMT1 in cancer cells causes cell mitotic defects and enhances sensitivity to DNA damaging chemotherapeutics. […] These critical cellular processes in which NTMT1 is implicated, coupled with emerging links to cellular dysfunction, strengthen the inference that NTMT1 is a compelling novel anticancer target. Progress have been made in understanding the molecular properties of NTMT1 and the biological consequences of protein alpha-N-terminal methylation, but there are no specific small molecule probes available for NTMT1 to fully characterize its MTase activity. To address this unmet need, a panel of assay is created and established to enable quantitative high-throughput screening (qHTS) for novel, potent, and selective small molecule NTMT1 inhibitors. Two orthogonal qHTS that use different reagents (ThioGlo vs. MTaseGlo) are developed for primary robotic screening against the NCATS chemical library of more than 400,000 small molecules. Identified inhibitors are reacquired, validated, and further characterized.
# MTaseGlo Assay is a luminescence screen that measure the activity of methyltransferases based on the reaction product S-adenosyl homocysteine (SAH). The substrate SAM is converted to SAH upon enzyme activation. MTase-Glo reagent and detection solution convert SAH to ATP and measure the light from the luciferase reaction.
# Materials: NTMT1 enzyme, substrate SPKRIA, control peptide RCC1-6 is provided by the Huang laboratory.
# SEQUENCE No. (e.g., 1, 2, 3, etc.); […] (e.g., Cells, Incubation, Reagent, etc.); VALUE; DESCRIPTION
# 1; Enzyme; 3 uL; Dispense enzyme mixture (final concentrations of 125 nM NTMT1 and 100 uM SAM) into Greiner 1536-well white / solid bottom assay plate (Greiner Bio One, Monroe, NC).
# 2; Compounds; 23 nL; Compounds and controls were transferred via a Kalypsys Pin Tool (Wako USA) equipped with a 1536-slotted pin array (Wako Automation, Richmond, VA)
# 3; Incubation; 15 min; Incubate at room temperature
# 4; Substrate; 1 uL; Dispense 1 uL of substrate at final concentration of 1 uM. Buffer solution was dispensed in control wells. The assay plate was covered with metal lids.
# 5; Incubation; 30 min; Incubate at room temperature, protected from lights.
# 6; Reagent; 1 uL; Dispensed 5x MTase-Glo detection reagent (R) into the assay plate. The plate was covered with metal lids.
# 7; Incubation; 30 min; Incubate the assay plates at room temperature in the dark to allow for SAH to be converted to ADP.
# 8; Reagent; 5 uL; Dispense 5 uL of 1x MTase-Glo Detection Solution (R) to allow for ADP to be converted to ATP which was then detected with a luciferase reaction.
# 9; Centrifuge; 15 sec; Centrifuge the assay plate for 15 seconds at 1000 RPM.
# 10; Incubation; 30 min; Assay plates were incubation at room temperature in the dark.
# 11; Detection; Luminescence; Plates were read on ViewLux detector (PerkinElmer). Data were normalized to no-enzyme (0% activity) and no-inhibitor (DMSO; 100%) controls, and the resulting percent inhibition data were fitted to a 4-parameter Hill equation using GraphPad Prism.
# Potency is read from the fitted curve at half-maximal effect.
# Sequence of N-terminal Xaa-Pro-Lys N-methyltransferase 1 (Homo sapiens) (Q9BV86 whole entry, looked up): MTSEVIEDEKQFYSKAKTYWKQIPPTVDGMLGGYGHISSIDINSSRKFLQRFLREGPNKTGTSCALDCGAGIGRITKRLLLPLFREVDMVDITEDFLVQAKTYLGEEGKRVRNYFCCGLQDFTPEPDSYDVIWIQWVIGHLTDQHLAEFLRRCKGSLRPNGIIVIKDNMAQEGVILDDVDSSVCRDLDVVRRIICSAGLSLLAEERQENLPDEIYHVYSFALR
row,SMILES,Potency
1,O=C(CSc1nnc(-c2cccc([S+](=O)([O-])N3CCCC3)c2)n1-c1ccccc1)Nc1cccc(C(F)(F)F)c1,inactive
2,N#Cc1ccc(NC(=O)Nc2nnc(-c3ccncc3)s2)c(Cl)c1,inactive
3,CC(Cc1cnccn1)Nc1cnc2c(O)ccc(C(=O)O)c2c1 (stereo unspecified),inactive
4,CCc1ccc(-c2nn3c(C)nnc3s2)cc1NC(=O)c1ccc(-c2cccc(Cl)c2)o1,inactive
5,COc1ccc(C2Nc3ccccc3C(=O)N2Cc2cccs2)cc1COc1c(C)cccc1C (stereo unspecified),inactive
6,Cc1noc(C)c1-c1ccc2ncnc(NCc3ccc(F)c(F)c3)c2c1,inactive
7,CC(C)(C)OC(=O)N1CCN(c2ccc(NCc3ccc4c(-c5ccc(F)cc5)cc(=O)oc4c3)cc2)CC1,inactive
8,Cc1ccc(-c2cc(C(=O)Nc3cccc(Cl)c3)c3ccccc3n2)cc1C,inactive
9,CC[C@H](Nc1ncnc2nc[nH]c12)c1oc2ccccc2c(=O)c1-c1cccc(F)c1,inactive
10,COc1cccc(OC2=NS(=O)(=O)c3ccccc32)c1,inactive
11,COc1ccc(-c2nc3c(c(SCC(=O)Nc4ccc(C(=O)O)cc4)n2)Cc2ccccc2O3)cc1,11.2 µM (active)
12,CN1C(=O)[C@@H](NC(=O)c2n[nH]c(Cc3ccccc3)n2)COc2ccccc21,inactive
13,Cc1cc(C)cc(OC(C)C(=O)Nc2nc3c(s2)CCCC3)c1 (stereo unspecified),inactive
14,CC(C)(c1ccc(OCC(O)CO)cc1)c1ccc(OCC(O)CCl)cc1 (stereo unspecified),inactive
15,CC(C)(C)c1nc(-c2cccc(NS(=O)(=O)c3c(F)cccc3F)c2F)c(-c2ccnc(N)n2)s1,inactive and 39.8 µM (active)
16,COc1ccc(CC(=O)Nc2ccc(-c3nc4ccccc4s3)c(C)c2)cc1,inactive
17,OCc1cnc(SCc2ccc(F)cc2)n1Cc1ccc(F)cc1,89.1 µM (active)
18,COc1cccc(C(=O)Nc2ccc3nc4n(c(=O)c3c2)CCCCC4)c1,50.1 µM (active)
19,C=CCNc1oc(-c2cccnc2)nc1C#N,inactive
20,Oc1ccc(/C=C/c2c(F)cccc2F)c2cccnc12,inactive
21,CCCn1c(C)nc2c(NCCCCN(CC)CC)nc(C)nc21,inactive
22,Nc1ccc2c(=O)n3nc(Nc4ccc5c(c4)CCC5)sc3nc2c1,inactive
23,O=C1CCCC2=C1C(c1[nH]ncc1Cl)N=C(Nc1nc3ccc(F)cc3o1)N2 (stereo unspecified),inactive

row,SMILES,Potency
1,O=C1CCc2cc(S(=O)(=O)Nc3cccc(Oc4ccccc4)c3)ccc2N1,inactive
2,C(#Cc1cccs1)c1cccnc1,inactive
3,Cn1cnc(CN=C2NC3=C(C(=O)CCC3)C(c3[nH]ncc3Cl)N2)c1 (stereo unspecified),inactive
4,Cc1ccc(Cn2ncc3c4sc(C)cc4n(C)c3c2=O)c(C)c1,inactive
5,Cc1ccc(N2CCN(C(=S)Nc3cc(C)ccn3)CC2)cc1,79.4 µM (active)
6,Cc1cc(Nc2cc(C)c(C#N)c(NC(C)CCCC(C)(C)O)n2)n[nH]1 (stereo unspecified),inactive
7,CCc1ccc(CNC(=O)c2cc3c(=O)n(CC)c4ccccc4c3s2)cc1,inactive
8,OC1CCC(Nc2nc(-c3ccccc3)nc3[nH]ccc23)CC1 (stereo unspecified),inactive
9,COc1cc(Nc2nc(-c3ccc(OC)c(OC)c3)nc3ccccc23)cc(OC)c1,inactive
10,c1nc(N2CCOCC2)c2cc(-c3ccc4c(c3)OCO4)ccc2n1,12.6 µM (active)
11,Fc1cc(Nc2nc(-c3ccncc3)nc3ccccc23)ccc1-c1ccc(F)c(F)c1F,inactive
12,COc1ccc(C2Nc3ccccc3C(=O)N2Cc2ccc(CNC(=O)CO)cc2)cc1COc1ccc(NC(C)=O)cc1 (stereo unspecified),inactive
13,COc1ccc(Cn2ccn(CC(=O)Nc3cc(C)ccc3C)c(=O)c2=O)cc1,79.4 µM (active)
14,O=S(=O)(c1ccc2c(c1)OCCO2)N1CCN(S(=O)(=O)c2cc(F)ccc2F)CC1,inactive
15,Cc1cc(NS(=O)(=O)c2cc3c(cc2F)NC(=O)CC3)ccc1F,inactive
16,Fc1cc(Nc2nc(-c3ccncc3)nc3ccccc23)ccc1-n1cncn1,inactive
17,CCN(CC)CCNc1ncnc2c1cnn2-c1cc(Cl)ccc1C,inactive
18,FC(F)(F)c1cccc(N2CCN(C(=S)Nc3ccncc3)CC2)c1,inactive
19,Cc1cc(C)c(/C=C2\C(=O)Nc3ccccc32)[nH]1,inactive
20,CCCn1c(-c2ccc(F)cc2)nc2c(NCC3CCCN3CC)nc(C)nc21 (stereo unspecified),inactive
21,CN(C)C/C=C/C(=O)Nc1ccc(C(=O)N2CCC[C@@H](Nc3ncc(Cl)c(-c4c[nH]c5ccccc45)n3)C2)cc1,inactive
22,CCOc1ccc(CCNC(=O)c2cnon2)cc1OCC,inactive
23,NC(=O)C1CCN(c2ncc(-c3ccc(Cl)cc3)s2)CC1,inactive
